Screening results (PubChem)
IL-1B inflam inh: inhibitors of inflammasome signaling (IL-1 beta secretion) | THP-1 LPS/ATP IL-1B secretion, AlphaLISA, 16 h; hits give low values | AID 743279 | activity change, % at 57.5 µM | 4.7% of 360,000 active; in the data active means activity change below about -50%; inconclusive means mostly about -30% to -49%
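THP-1 cells pretreated 1 hr with compounds (up to 57.5 uM final), then stimulated with LPS (250 ng/mL final) plus ATP (1.25 mM final); secreted IL-1B measured by AlphaLISA after 16 hr, decreased signal indicating inhibition.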
Giardia kill: Giardia lamblia killing | Giardia lamblia trophozoite viability | activity change, % at 7.66 µM, hits read low | 0.15% of 340,000 active; in the data active means activity change below about -80%; inconclusive means between about -30% and that limit;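 further: parasites exposed to compound for two days anaerobically before the ATP read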
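ATP-content bioluminescence gauges trophozoite survival. Cells (100/well) receive compound and incubate anaerobically for 48 hrs at 37 deg C; detection reagent follows for 15-30 min at room temperature.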
DT40 TDP1 CPT: growth inhibition of DT40 Tdp1-/-;hTDP1 cells with camptothecin (screen for TDP1 inhibitors). chicken DT40 Tdp1-/-;hTDP1 cells + 20 nM CPT, ATP luminescence, 48 h. Potency, µM (doses to about 46.2 µM), hits mostly inhibitors. 12% of 420,000 active. AID 686979; further: nearly all actives have a fitted effect of over 55% in size
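Chicken DT40 Tdp1-/- cells stably complemented with human TDP1 were seeded at 400 cells/well in medium containing 20 nM camptothecin, exposed to pin-transferred compounds, and grown at 37 °C for at least 48 hr. Viability was read as ATP luminescence.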
ELG1 DNA repair: ELG1-dependent DNA repair inhibition | HEK293T ELG1-luciferase reporter, luminescence, 16 h; DNA damage induced by 5-fluorouridine | Potency, µM (series often up to 46.1 µM), actives largely listed as inhibitors | 2.3% of 330,000 active | AID 504467; further: nearly all actives have a fitted effect of over 55% in size
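Luminescence from the luciferase reporter, measured 30 min after ONE-Glo reagent at room temperature, was the read-out. Beforehand, 2,000 cells per well were exposed for 16 hr at 37 °C to 5-fluorouridine together with compound or vehicle.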
TDP1 block: inhibitors of human tyrosyl-DNA phosphodiesterase TDP1; Q9NUW8; 0.28% of 350,000 active; Potency, µM (doses to about 130 µM), hits mostly inhibitors; AID 485290; recombinant TDP1, AlphaScreen DNA substrate cleavage; further: nearly all actives have a fitted effect of over 40% in size
Target sequence (Q9NUW8 whole entry, looked up): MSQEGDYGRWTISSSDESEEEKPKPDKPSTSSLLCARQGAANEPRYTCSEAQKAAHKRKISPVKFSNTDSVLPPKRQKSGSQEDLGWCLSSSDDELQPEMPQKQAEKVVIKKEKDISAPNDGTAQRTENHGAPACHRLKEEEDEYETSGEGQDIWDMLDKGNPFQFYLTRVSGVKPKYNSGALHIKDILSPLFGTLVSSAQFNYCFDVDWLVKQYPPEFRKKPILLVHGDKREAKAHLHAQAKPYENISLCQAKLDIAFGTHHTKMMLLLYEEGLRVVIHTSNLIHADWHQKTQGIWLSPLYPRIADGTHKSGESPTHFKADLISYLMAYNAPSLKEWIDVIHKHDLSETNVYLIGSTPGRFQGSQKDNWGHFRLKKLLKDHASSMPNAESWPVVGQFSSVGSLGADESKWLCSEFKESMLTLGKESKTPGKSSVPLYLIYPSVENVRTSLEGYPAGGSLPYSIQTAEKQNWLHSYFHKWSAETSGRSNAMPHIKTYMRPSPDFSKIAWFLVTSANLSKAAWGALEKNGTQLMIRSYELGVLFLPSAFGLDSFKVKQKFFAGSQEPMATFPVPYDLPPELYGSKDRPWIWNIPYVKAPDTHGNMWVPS
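E. coli-derived human Tdp1, 1 nM final. Cpd preinc 15 min RT; substrate 15 nM final, 5 min RT; AS bead mix 10 ug/ml final, 10 min RT. Signal loss = tyrosine-FITC cleavage. No-enzyme wells = max signal.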
TDP1 cell noCPT: qHTS for Inhibitors of human tyrosyl-DNA phosphodiesterase 1 (TDP1): qHTS in cells in absence of CPT. DT40 Tdp1-/- hTDP1 cells, no CPT, ATP luminescence, 48 h. Potency, µM (highest dose often 46.2 µM), actives largely listed as inhibitors. 15% of 420,000 active. AID 686978, 2013; further: nearly all actives have a fitted effect of over 55% in size
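Chicken DT40 Tdp1-/- cells stably complemented with human TDP1 were seeded at 400 cells/well with DMSO in place of 20 nM camptothecin. After compound pinning, cells grew at least 48 hr at 37 °C; viability read by CellTiter-Glo luminescence.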
Numbers stand for hits; i = inactive; ? = inconclusive; nt = no result given; [ ] = dose if it differs, or a comment. Rows were chosen to be rich in hits. Some 19% of all compounds tested hit in one or more screens of this group. Unless noted, the call rests on the fitted dose curve; in most records, active means well fitted curve in the direction sought with a large enough effect; inconclusive means small, poorly fitted or top-dose-only effect, or another doubt; inactive means no such curve, though single readings can be large; an effect the other way counts as inactive or inconclusive.

SMILES	IL-1B inflam inh	Giardia kill	DT40 TDP1 CPT	ELG1 DNA repair	TDP1 block	TDP1 cell noCPT
Cc1ccc(C(=O)N2CC(=O)Nc3ccc(F)cc3C2c2ccccc2)cc1[N+](=O)[O-] (configuration not stated)	i	i	18µM	?	i	21µM
c1cnn2c(-c3ccc4c(c3)CCO4)cnc2c1	i	nt	10µM	nt	nt	9.2µM
COc1ccc(C2N=C(N)N=C(N)N2c2ccc(C)cc2)cc1 (configuration not stated)	?	i	6.5µM	i	i	?
Nn1c(SCC(=O)NC2CCCCCC2)nnc1-c1ccco1	i	nt	i	nt	nt	i
CCCCC=O	nt	nt	nt	nt	i	nt
COc1ccccc1N(CN1C(=O)c2ccccc2C1=O)C(=O)c1cccc(C)c1	i	i	20.6µM	?	i	?
CC(=O)c1cccc(NC(=O)C2Cc3c(-c4ccc(Cl)cc4)ccnc3O2)c1 (configuration not stated)	i	nt	?	nt	nt	10µM
CN(C)C(=O)c1cc2c(c(-c3cccc(C4=CCCCC4)c3)n1)[C@@H](CCO)N(S(=O)C(C)(C)C)C2 (some centres not stated)	i	nt	i	nt	nt	i
CCOC(=O)c1c(C)c(-c2ccccc2)n(CC(=O)Nc2cc(C)cc(C)c2)c1C	nt	nt	?	nt	i	?
COc1cccc(C(C(=O)NC(C)(C)C)N(C(=O)CCC(=O)Nc2cc(C)on2)c2ccc3c(c2)OCCO3)c1OC (configuration not stated)	i	i	i	i	i	?
O=C(NCCCNc1ccc(C(F)(F)F)cc1[N+](=O)[O-])c1ccc(Cl)cc1	i	i	?	i	i	i
O=C(CSc1nc2ccccc2nc1Cc1ccccc1F)Nc1cccc(C(F)(F)F)c1	nt	nt	i	nt	i	i
CCc1ccccc1NC(=O)CNC(=O)CCC(=O)c1cc(C)sc1C	i	nt	?	nt	nt	?
C(=N\Nc1ncnc2ccccc12)/c1ccccc1	i	i	3.66µM	?	i	4.61µM
Cc1ccccc1NC(=O)CCC(=O)N1CC(C)Sc2ccccc21 (configuration not stated)	nt	nt	?	nt	i	?
Cn1cnnc1SCC(=O)c1c(N)n(Cc2ccccc2)c(=O)n(C)c1=O	i	i	i	i	i	i
Cn1c(/C(C#N)=C/c2cccc(O)c2)nc2ccccc21	-62	i	21µM	?	i	?
COc1ccccc1Cc1c(C2CCCCC2)nc2ccc(Br)cn12	i	nt	8.2µM	nt	nt	6.5µM
CCC(=O)Nc1sc2c(c1C(=O)Nc1ccc(Br)cc1)CCCCC2	nt	nt	?	nt	i[12.3 µM]	20.6µM
Cc1cc(/C=C2\SC(=O)N(C)C2=O)c(C)n1-c1ccc(S(N)(=O)=O)cc1	i	i	18µM	i	nt	9.2µM
Cc1cc(OCCCCn2ccnc2)cc(C)c1Cl	-70	i	18µM	i	i	21µM
CCc1nn(C(C)C(=O)N2CCN(c3cccc(C(F)(F)F)c3)CC2)c(=O)c2cc3occc3n12 (configuration not stated)	nt	nt	?	nt	i	23.1µM
Cc1ccc(CN2CCN(C3CCN(C(=O)c4ccccc4)CC3)C(=O)C2=O)cc1	nt	nt	i	nt	i	i
O=C(OCc1cc(=O)n2nc(-c3cccs3)sc2n1)c1ccccc1Br	nt	nt	i	nt	i	i
CCOc1ccccc1CNC(=O)c1ccc(NC(=O)N2CC(C)Sc3ccccc32)cc1 (configuration not stated)	nt	nt	13µM	nt	i	7.3µM
SMILES	IL-1B inflam inh	Giardia kill	DT40 TDP1 CPT	ELG1 DNA repair	TDP1 block	TDP1 cell noCPT
CC(CCc1ccccc1)NC(=O)CC(C)c1ccccc1 (configuration not stated)	i	i	i	i	i	?
Cc1ccc(NC(=O)C(C)N2C(=O)c3ccccc3C2=O)cc1C (configuration not stated)	i	i	i	i	i	i
CN(Cc1ccccc1F)C(=O)c1ccccc1Sc1ccccc1C#N	-66	i	?	i	i	?
COc1ccccc1NC(=O)Cn1nnc(C(=O)NCc2cccs2)c1N	i	i	0.581µM	i	i	0.461µM
CC(Oc1ccc(-n2cnnn2)cc1)C(=O)O (configuration not stated)	i	i	i	i	i	i
O=C(Nc1ccon1)c1cc2c(s1)CCCCCC2	i	i	i	?	i	i
O=C(C[C@H]1C/C=C\CC[C@H](Cc2ccc(F)cc2)C(=O)O[C@H](c2ccccc2)CNC1=O)N[C@H](CO)Cc1ccccc1	i	i	13µM	10µM	i	13µM
COc1cc(-c2nc(S(=O)(=O)c3ccc(Br)cc3)c(N3CCOCC3)o2)cc(OC)c1OC	nt	nt	12µM	nt	i	8.2µM
COc1ccc(/C=C\C(=O)c2c(O)ccc3c(C)cc(=O)oc23)cc1	i	i	i	i	i	23µM
COC(=O)c1sc2ccccc2c1-n1cccc1C(=O)C(=O)Nc1ccccc1	i	i	?	i	i	?
CC(=O)Nc1cccc(-c2nnc(SCC(=O)c3cc([N+](=O)[O-])ccc3Br)o2)c1	nt	nt	5.2µM	nt	i	5.2µM
COc1ccc(-c2cc(-c3ccccc3)c(C#N)c(=S)[nH]2)cc1	i	i	i	i	i	i
COc1ccc(-c2nnc(SC(C)C(=O)O)o2)cc1 (configuration not stated)	nt	nt	nt	nt	i	nt
Cc1ccc(Cn2c(C(C)NC(=O)c3ccccc3)nc3ccccc32)cc1 (configuration not stated)	nt	nt	?	nt	i	6.5µM
COc1ccccc1-c1cc(C(F)(F)F)nc(S(=O)(=O)CCCC(=O)Nc2ccc(F)c(Cl)c2)n1	nt	nt	i	nt	i	?
COc1ccc(-c2cnnc(N/N=C/c3ccc(O)cc3)n2)cc1	?	i	?	?	i	12µM
O=C(C[C@H]1C/C=C\C[C@H](Cc2ccc(F)cc2)C(=O)O[C@@H](c2ccccc2)CNC1=O)N[C@H](CO)Cc1ccccc1	i	i	?	?	i	10µM
CCc1nc2c(OCc3cc(Cl)cc(Cl)c3)cccn2c1N(C)C(=O)c1ccc(C)cc1	-57.1	nt	16.4µM	nt	nt	?
Cc1ccc(C)c(CN2CCC(CNC(=O)Nc3ccc(Cl)cc3)CC2)c1	-95	i	21µM	i	nt	?
COc1ccc(NS(=O)(=O)c2ccc(I)cc2)cc1N1CCN(C)CC1	nt	nt	27µM	nt	i	30µM
CNc1ccc(Br)cc(C(=O)/C=C/c2cc(OC)ccc2OC)c1=O	-99	i	21µM	?	i	10µM
CCN(CC)CCNC(=O)CSc1c2c(nc3cc(Cl)ccc13)CCCC2	-104	i	?	?	i	?
CCOc1ccc(N(Cc2ccc(OC)c(OC)c2)C(=O)c2ccco2)cc1	i	?	?	i	i	18µM
